The source of these data is PubChem BioAssay (Tox21).

Test [1] can be described thus: qHTS assay to identify aromatase inhibitors - cell viability counter screen (AID 743084;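 note: cells stimulated with testosterone during compound exposure; nearly all actives have a fitted effect of over 55% in size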). (Quantitative high-throughput screening tests each substance at several concentrations.)
The target of test [2] is Aryl hydrocarbon receptor (Homo sapiens) (UniProt P35869). In words: qHTS assay to identify small molecule that activate the aryl hydrocarbon receptor (AhR) signaling pathway (AID 743085).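 For activation: HG2L7.5c1 human HepG2 liver cells with stably integrated DRE-driven firefly reporter; series mostly up to about 70 µM.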 Note: nearly all actives have a fitted effect of over 15% in size. Note: potency is the fitted concentration of half-maximal effect. A digest of the protocol:
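HepG2 cells (HG2L7.5c1) stably carrying a firefly luciferase reporter driven by 20 dioxin responsive elements were exposed to compound for 24 h at 37C after a 5 h settling period; luminescence rise (ONE-Glo) indicated activation.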

A short description of test [3]: qHTS assay to identify small molecule that activate the aryl hydrocarbon receptor (AhR) signaling pathway - cell viability counter screen (AID 743086).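 Note: HepG2 liver cells carrying the AhR DRE luciferase reporter; series mostly up to about 70 µM; nearly all actives have a fitted effect of over 45% in size.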 A digest of the protocol: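 HepG2-AhR-luc (HG2L7.5c1) cells, 4000/well, were preincubated 5 h at 37C, exposed to compound in qHTS format for 24 hr at 37C, then given CellTiter-Fluor for 30 min; viability was read as fluorescence in the reporter wells.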

Test [4] addresses Peroxisome proliferator-activated receptor gamma (Homo sapiens) (UniProt P37231). Description: qHTS assay to identify small molecule antagonists of the peroxisome proliferator-activated receptor gamma (PPARg) signaling pathway (AID 743191; calls by dose curve; note: series mostly up to about 63 µM; nearly all actives have a fitted effect of over 30% in size). A digest of the protocol:
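GeneBLAzer PPARg UAS-bla HEK293H cells carrying a UAS-driven beta-lactamase reporter were plated at 3000 cells/well, preincubated 5 h at 37C, then given compound for 17 h at 37C; LiveBLAzer B/G FRET substrate was read after 1 h at room temperature.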

Test [5] is described as follows: qHTS assay to identify small molecule antagonists of the peroxisome proliferator-activated receptor gamma (PPARg) signaling pathway - cell viability counter screen (AID 743194). Note: nearly all actives have a fitted effect of over 55% in size. The note with it: Potency: co-treated with 50 nM rosiglitazone. A digest of the protocol: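 PPARg-UAS-bla HEK293H cells were plated, rested 5 h at 37 C, then treated with compounds plus rosiglitazone (50 nM final) for 17 h at 37 C; viability was then read by CellTiter-Glo luminescence after 30 min at room temperature.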

Test [6] in a line: qHTS assay for small molecule agonists of the antioxidant response element (ARE) signaling pathway (AID 743202; active = well fitted activation curve with a large enough effect in the signal ratio in the repeat runs, not every such curve was filed as active; the % refers to the signal ratio; note: potency is the fitted concentration of half-maximal effect). A digest of the protocol:
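Read-out: LiveBLAzer B/G FRET substrate fluorescence after 2 h at room temperature, following 16 h compound treatment at 37 C of HepG2 cells carrying an ARE-driven beta-lactamase reporter.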

Test [7] in a line: qHTS assay for small molecule agonists of the antioxidant response element (ARE) signaling pathway - cell viability counter screen (AID 743203; calls by dose curve; note: nearly all actives have a fitted effect of over 55% in size). A digest of the protocol: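 HepG2 cells carrying ARE-driven beta-lactamase; 2,000 cells/well; 5 hrs plating; compound pinned from DMSO; 16 hrs 37C/5% CO2; CellTiter-Glo added; 30 min RT; luminescence.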
Test [8] is described as follows: qHTS assay for small molecule activators of the heat shock response signaling pathway - cell viability counter screen (AID 743209). Note: nearly all actives have a fitted effect of over 50% in size. A digest of the protocol: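 Luminescence from CellTiter-Glo, added after the beta-lactamase FRET read, gave the viability signal. Cells were HSE-bla HeLa treated with DMSO-dissolved compounds for 5 h at 37 C following overnight plating.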

Test [9] is described as follows: qHTS assay for small molecule activators of the heat shock response signaling pathway (AID 743210; active = well fitted activation curve with a large enough effect in the signal ratio in the repeat runs, with a control signal flat, not every such curve was filed as active; the % refers to the signal ratio; note: series mostly up to about 63 µM). A digest of the protocol: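 HSE-bla HeLa cells (beta-lactamase reporter under heat shock response elements) were exposed to compounds for 5 h at 37 C, then loaded with LiveBLAzer B/G FRET substrate for 2.5 h at room temperature before fluorescence reading.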
Test [10] can be described thus: qHTS assay to identify small molecule agonists of the peroxisome proliferator-activated receptor delta (PPARd) signaling pathway - cell viability counter screen (AID 743211). Note: nearly all actives have a fitted effect of over 55% in size. A digest of the protocol:
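PPARd-bla HEK293H cells (UAS-beta-lactamase reporter) were treated with compounds for 17 h at 37 C. Viability was then read in the same wells by CellTiter-Glo luminescence after 30 min at room temperature.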

The target in test [11] is Peroxisome proliferator-activated receptor delta (Homo sapiens) (UniProt Q03181). Description: qHTS assay to identify small molecule agonists of the peroxisome proliferator-activated receptor delta (PPARd) signaling pathway (AID 743212; calls by dose curve). A digest of the protocol:
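GeneBLAzer PPARd UAS-bla HEK293H cells (beta-lactamase reporter under UAS control), plated and rested 5 h at 37 C, then exposed to compounds in DMSO at 37 C; LiveBLAzer B/G FRET substrate added, 2 h room temperature, fluorescence read.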

Test [12] in a line: qHTS assay to identify small molecule agonists of the farnesoid-X-receptor (FXR) signaling pathway - cell viability counter screen (AID 743218). Note: nearly all actives have a fitted effect of over 45% in size. A digest of the protocol:
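HEK 293T FXR-bla cells; 5 h pre-incubation, 16 h compound exposure at 37 C; LiveBLAzer substrate 2 h RT, then CellTiter-Glo 30 min RT, luminescence.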

In test [13] the target is Vitamin D3 receptor (Homo sapiens) (UniProt P11473). In words: qHTS assay to identify small molecule agonists of the vitamin D receptor (VDR) signaling pathway (AID 743222; calls by dose curve). A digest of the protocol: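 VDR-bla cells, 2,000/well; 4 h preincubation 37C; cpd (DMSO) 16 h; LiveBLAzer B/G substrate 2 h RT; fluorescence intensity read.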
Test [14] in a line: qHTS assay to identify small molecule antagonists of the peroxisome proliferator-activated receptor delta (PPARd) signaling pathway - cell viability counter screen (AID 743213). Note: nearly all actives have a fitted effect of over 50% in size. A digest of the protocol:
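Same-well viability: cells pre-incubated 5 h, dosed with compound plus 300 nM L165041, kept 17 h at 37 C, FRET substrate 2 h RT, then CellTiter-Glo 30 min RT and luminescence.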

The target of test [15] is Peroxisome proliferator-activated receptor delta (Homo sapiens) (UniProt Q03181). In words: qHTS assay to identify small molecule antagonists of the peroxisome proliferator-activated receptor delta (PPARd) signaling pathway (AID 743215; active = well fitted inhibition curve with a large enough effect in the signal ratio in the repeat runs, not every such curve was filed as active; the % refers to the signal ratio;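 note: cells stimulated with agonist L165041 at 300 nM final during compound exposure; series mostly up to about 62 µM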). A digest of the protocol: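 Read-out is beta-lactamase FRET fluorescence, measured 2 h after substrate addition at room temperature. Beforehand, UAS-bla HEK293H cells carrying the PPARd reporter were exposed to compounds with L165041 at 300 nM final for 17 h at 37 C.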

Test [16] has as its target Bile acid receptor (Homo sapiens) (UniProt Q96RI1). Description: qHTS assay to identify small molecule agonists of the farnesoid-X-receptor (FXR) signaling pathway (AID 743220; active = well fitted activation curve with a large enough effect in the signal ratio in the repeat runs, not every such curve was filed as active; the % refers to the signal ratio). A digest of the protocol:
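Beta-lactamase reporter under UAS control in GeneBLAzer FXR HEK 293T cells (5000/well) measured with LiveBLAzer FRET substrate after 2 h at room temperature. Compound exposure lasted 16 h at 37C.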

Test [17] can be described thus: qHTS assay to identify small molecule antagonists of the farnesoid-X-receptor (FXR) signaling pathway - cell viability counter screen (AID 743221; active = well fitted cell-killing curve with a large enough effect in the repeat runs, not every such curve was filed as active; note: nearly all actives have a fitted effect of over 50% in size). A digest of the protocol: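 FXR-UAS-bla HEK 293T cells were treated with test compounds plus chenodeoxycholic acid (50 uM final) for 16 h at 37 C. Cell viability in the same wells was then read as CellTiter-Glo luminescence after 30 min at room temperature.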

Test [18] has as its target Bile acid receptor (Homo sapiens) (UniProt Q96RI1). In words: qHTS assay to identify small molecule antagonists of the farnesoid-X-receptor (FXR) signaling pathway (AID 743217; active = well fitted inhibition curve with a large enough effect in the signal ratio in the repeat runs, not every such curve was filed as active; the % refers to the signal ratio). A digest of the protocol: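 HEK 293T FXR-UAS-bla, 5000 cells/well; compound + CDCA 50 uM final; 16 h, 37 °C; B/G FRET substrate 2 h RT; fluorescence.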
In test [19] the target is Vitamin D3 receptor (Homo sapiens) (UniProt P11473). In words: qHTS assay to identify small molecule antagonists of the vitamin D receptor (VDR) signaling pathway (AID 743223; active = well fitted inhibition curve with a large enough effect in the signal ratio in the repeat runs, not every such curve was filed as active; the % refers to the signal ratio). A digest of the protocol: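 VDR-bla cells were plated, incubated 4 h at 37C, then given compound and 1alpha,25-dihydroxyvitamin D3 (3 nM final). After 16 h at 37C, LiveBLAzer B/G FRET substrate was added for 2 h at room temperature and fluorescence read.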

Several values for one entry are separate records, joined by “and”; a condition that tells them apart may be missing. Equal values may be shown once. Inconclusive results are not listed. Where a structure was tested more than once in an assay, its records may differ in their call. Activity calls are given as the source filed them. Unless noted, calls come from the whole dose curve; as a rule, active = well fitted curve in the direction sought with a large enough effect in the repeat runs; inconclusive = weak or mixed curves; inactive = no such curve, though single readings can be large; an effect the other way counts as inactive or inconclusive.

Chain of Peroxisome proliferator-activated receptor delta (Homo sapiens) (Q03181 whole entry, looked up): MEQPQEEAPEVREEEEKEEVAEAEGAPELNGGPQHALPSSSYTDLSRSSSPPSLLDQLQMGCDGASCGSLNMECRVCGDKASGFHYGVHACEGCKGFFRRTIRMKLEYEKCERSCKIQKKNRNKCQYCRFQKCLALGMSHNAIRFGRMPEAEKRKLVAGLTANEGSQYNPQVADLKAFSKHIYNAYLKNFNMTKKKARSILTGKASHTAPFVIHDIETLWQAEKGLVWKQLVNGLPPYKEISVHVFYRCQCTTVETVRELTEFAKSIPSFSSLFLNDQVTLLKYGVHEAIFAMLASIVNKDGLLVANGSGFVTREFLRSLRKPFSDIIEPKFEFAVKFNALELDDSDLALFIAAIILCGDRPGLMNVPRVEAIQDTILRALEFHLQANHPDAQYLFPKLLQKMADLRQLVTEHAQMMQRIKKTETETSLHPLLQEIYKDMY
Chain of Bile acid receptor (Homo sapiens) (Q96RI1 whole entry, looked up): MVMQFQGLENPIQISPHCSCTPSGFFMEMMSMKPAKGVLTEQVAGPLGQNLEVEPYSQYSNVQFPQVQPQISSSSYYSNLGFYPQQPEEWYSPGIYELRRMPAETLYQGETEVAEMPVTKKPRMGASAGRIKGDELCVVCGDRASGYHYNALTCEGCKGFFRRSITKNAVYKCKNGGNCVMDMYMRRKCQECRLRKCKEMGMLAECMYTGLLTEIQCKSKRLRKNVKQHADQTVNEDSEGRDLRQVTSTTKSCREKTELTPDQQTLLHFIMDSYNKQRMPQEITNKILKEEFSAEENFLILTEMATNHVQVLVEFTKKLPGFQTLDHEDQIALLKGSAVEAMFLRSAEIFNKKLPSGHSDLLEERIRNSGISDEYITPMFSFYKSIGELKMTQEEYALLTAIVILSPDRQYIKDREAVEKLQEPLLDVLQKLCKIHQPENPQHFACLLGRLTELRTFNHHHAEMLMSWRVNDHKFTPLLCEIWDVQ
Chain of Peroxisome proliferator-activated receptor gamma (Homo sapiens) (P37231 whole entry, looked up): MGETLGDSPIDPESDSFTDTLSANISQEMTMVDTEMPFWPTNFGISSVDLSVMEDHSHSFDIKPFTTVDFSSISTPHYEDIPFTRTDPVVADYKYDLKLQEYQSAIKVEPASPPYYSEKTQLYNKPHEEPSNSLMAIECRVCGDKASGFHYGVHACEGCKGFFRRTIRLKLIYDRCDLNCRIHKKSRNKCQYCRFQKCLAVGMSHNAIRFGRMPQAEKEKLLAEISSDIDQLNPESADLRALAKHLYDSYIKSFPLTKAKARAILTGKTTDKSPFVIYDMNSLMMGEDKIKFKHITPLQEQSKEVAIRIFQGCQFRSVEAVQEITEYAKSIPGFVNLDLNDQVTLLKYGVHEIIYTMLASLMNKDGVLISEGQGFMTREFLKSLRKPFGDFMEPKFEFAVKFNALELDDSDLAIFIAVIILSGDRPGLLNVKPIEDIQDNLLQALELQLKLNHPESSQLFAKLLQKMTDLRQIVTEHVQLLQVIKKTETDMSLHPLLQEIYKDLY
Chain of Vitamin D3 receptor (Homo sapiens) (P11473 whole entry, looked up): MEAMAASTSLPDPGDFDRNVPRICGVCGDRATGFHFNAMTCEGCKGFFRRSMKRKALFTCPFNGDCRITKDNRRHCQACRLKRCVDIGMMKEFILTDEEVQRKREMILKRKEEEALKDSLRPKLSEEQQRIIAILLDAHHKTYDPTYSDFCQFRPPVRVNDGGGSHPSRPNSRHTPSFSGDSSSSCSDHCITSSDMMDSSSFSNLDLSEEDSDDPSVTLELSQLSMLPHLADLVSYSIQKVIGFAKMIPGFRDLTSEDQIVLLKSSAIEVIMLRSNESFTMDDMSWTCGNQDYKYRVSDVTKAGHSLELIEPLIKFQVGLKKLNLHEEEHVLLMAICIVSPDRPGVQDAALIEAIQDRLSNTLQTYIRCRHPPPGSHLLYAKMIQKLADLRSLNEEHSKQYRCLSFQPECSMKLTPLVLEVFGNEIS
Chain of Aryl hydrocarbon receptor (Homo sapiens) (P35869 whole entry, looked up): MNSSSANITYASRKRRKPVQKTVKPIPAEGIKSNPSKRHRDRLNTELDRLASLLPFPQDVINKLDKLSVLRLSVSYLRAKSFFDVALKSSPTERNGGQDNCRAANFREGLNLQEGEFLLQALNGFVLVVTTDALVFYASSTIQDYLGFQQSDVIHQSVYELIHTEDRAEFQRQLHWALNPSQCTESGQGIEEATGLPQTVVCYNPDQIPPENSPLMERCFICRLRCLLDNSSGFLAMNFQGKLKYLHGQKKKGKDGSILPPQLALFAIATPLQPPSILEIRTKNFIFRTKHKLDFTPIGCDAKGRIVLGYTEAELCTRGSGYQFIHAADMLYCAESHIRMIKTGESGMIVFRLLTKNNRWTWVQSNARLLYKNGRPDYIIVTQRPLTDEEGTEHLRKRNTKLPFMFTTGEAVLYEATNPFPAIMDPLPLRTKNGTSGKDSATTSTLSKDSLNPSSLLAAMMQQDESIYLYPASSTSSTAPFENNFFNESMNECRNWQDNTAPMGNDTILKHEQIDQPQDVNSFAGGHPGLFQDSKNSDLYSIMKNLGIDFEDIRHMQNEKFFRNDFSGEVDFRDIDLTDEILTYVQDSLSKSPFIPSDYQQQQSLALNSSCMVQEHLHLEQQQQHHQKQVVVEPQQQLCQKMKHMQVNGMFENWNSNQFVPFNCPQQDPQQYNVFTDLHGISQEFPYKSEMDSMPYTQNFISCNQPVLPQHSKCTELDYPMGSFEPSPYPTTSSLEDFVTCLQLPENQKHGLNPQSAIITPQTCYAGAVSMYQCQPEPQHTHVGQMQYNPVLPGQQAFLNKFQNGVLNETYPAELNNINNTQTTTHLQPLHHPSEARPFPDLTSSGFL

As to `COc1cccc(C=O)c1`, the Potency result in [1], in test [2], in test [3], in test [4], in test [5] and in test [6] was “inactive” in each case. Further, the Potency result in test [7], in test [8], in test [9], in [10] and in test [12] was “inactive” each time. Further, the molecule was called inactive in test [11] and in test [13].

`NC1(c2ccccc2)CCCCC1`: the Potency result in test [1], in test [2], in test [3], in [5], in [6] and in test [7] was “inactive” in each case. Further, the Potency result in test [8], in test [9], in test [10], in test [14], in test [15] and in test [12] was “inactive” in each case. For the same molecule, the Potency entry in [17] was “inactive”. The molecule was called inactive in test [11] and in test [16].

As to `CC1=C2[C@H]3OC(=O)[C@@H](C)[C@@H]3CC[C@@]2(C)C=CC1=O`, the Potency result in [1], in test [2], in test [3], in [4], in test [5] and in test [7] was “inactive” throughout. In addition, the Potency entry in [8], in test [9], in test [10], in test [14], in test [15] and in [12] was “inactive” throughout. In addition, the result in test [11], in [18] and in [16] was inactive.

Regarding `Cc1ccc(Cl)c(O)c1`, the Potency result in test [1], in [2], in test [3], in test [5], in [6] and in test [7] was “inactive” each time. Moreover, the Potency entry in test [8], in test [9], in test [10], in [15], in test [12] and in [17] was “inactive” throughout. The molecule was classed as inactive in test [11], in [18], in test [16] and in [13].

In the case of `COc1cc(CC(C)N)cc(OC)c1OC` (centres undefined), the Potency entry in test [1], in test [2], in [3], in [4], in [5] and in [6] was “inactive” each time. Moreover, the Potency entry in test [7], in test [8], in [9], in test [10], in test [14] and in test [15] was “inactive” in each case. Moreover, the Potency entry in test [12] and in test [17] was “inactive” each time.

As to `CC(C)(O)C(Cl)(Cl)Cl`, the Potency result in [1], in test [2], in [3], in test [4], in [5] and in [6] was “inactive” throughout. Besides, the Potency result in test [7], in test [8], in [14], in [15] and in test [12] was “inactive” throughout. For the same molecule, the molecule was classed as inactive in test [18], in test [16], in test [13] and in test [19].

Take `CN(C)C(=O)Oc1cc(OC(=O)N(C)C)cc(C(O)CNC(C)(C)C)c1` (centres undefined): the Potency result in test [1], in test [2], in test [3], in [4], in test [5] and in [6] was “inactive” throughout. Besides, the Potency result in test [7], in [8], in [10], in test [14], in test [15] and in test [12] was “inactive” each time. For the same molecule, the Potency entry in [17] is “inactive”. For the same molecule, the call in test [11], in test [18], in test [16], in test [13] and in test [19] was inactive.

Turning to `CNC(=O)Oc1ccccc1C(C)C`, the Potency result in test [1], in [2], in [3], in test [5], in test [6] and in test [7] was “inactive” each time. Moreover, the Potency result in [8], in [9], in test [10], in [14], in [12] and in test [17] was “inactive” each time. Further, the result in test [13] was inactive.

As for `CCOC(=O)CC(SP(=S)(OC)OC)C(=O)OCC` (centres undefined), the Potency entry in test [1], in test [3], in [4], in [5], in test [7] and in test [8] was “inactive” throughout. Further, the Potency result in [14], in test [15], in [12] and in test [17] was “inactive” throughout. In addition, the Potency entry was “inactive and 33.1 µM (active)” in test [2]; 6.86 µM (active) in [6]. For the same molecule, the outcome in test [11], in [13] and in test [19] was inactive.
